{"source": "the supplement of paper PMC11219838", "data": [{"system": "Caenorhabditis elegans L1 (N2)", "assay": "survival and reproduction score of C. elegans L1 (0: 0-10 living worms, 1: 11-20, 2: 21-50, 3: >50, 4: overgrown) (score 0-4); higher = more worms, less nematicidal, active = 1 or less; extreme values may be limits of the assay", "details": "60 µM; 6 days; temperature: 20 °C", "in_short": "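In liquid NGM with E. coli HB101, approximately 20 synchronized C. elegans N2 L1s per 96-well well were exposed to compound at 60 µM final (0.6% v/v DMSO) for 6 days at 20 °C with shaking at 200 rpm in sealed plates. Survival and reproduction were judged under a dissection microscope as an ordinal rating of living worms per well. Ratings went from 0 (0–10 worms) to 4 (overgrown, starved) and were averaged over two biological replicates.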", "values": [{"compound": "Clc1ccc(OCc2nc(-c3ccncc3)no2)cc1", "survival and reproduction score": "4 (inactive)"}, {"compound": "Cc1ccccc1-c1noc(-c2cccc(Br)c2)n1", "survival and reproduction score": "4 (inactive)"}, {"compound": "Clc1ccc(-c2nnc(SCc3ccccc3)o2)cc1", "survival and reproduction score": "4 (inactive)"}, {"compound": "Cc1cccc(-c2nnc(SCC(=O)NC(C)c3ccccc3)o2)c1", "note": "(stereo not drawn)", "survival and reproduction score": "4 (inactive)"}, {"compound": "O=C(CSc1nnc(-c2ccncc2)o1)Nc1ccccc1Cl", "survival and reproduction score": "4 (inactive)"}, {"compound": "CC1CC(C)CN(C(=O)CSc2nnc(-c3cccc(Cl)c3)o2)C1", "note": "(stereo not drawn)", "survival and reproduction score": "4 (inactive)"}, {"compound": "O=C(Nc1ccccc1-c1nc(-c2cccnc2)no1)c1cccs1", "survival and reproduction score": "4 (inactive)"}, {"compound": "COc1nc2ccc(C)cc2cc1-c1noc(-c2cccnc2)n1", "survival and reproduction score": "4 (inactive)"}, {"compound": "O=C(CSc1nnc(-c2ccc(Cl)cc2)o1)NC1CCCCC1", "survival and reproduction score": "4 (inactive)"}, {"compound": "COc1nc(-c2ccccc2)ccc1-c1noc(-c2ccco2)n1", "survival and reproduction score": "1 (active)"}, {"compound": "CCOc1cc(C#N)ccc1OCc1nc(-c2cccs2)no1", "survival and reproduction score": "4 (inactive)"}, {"compound": "COc1cccc(-c2noc(COc3ccccc3C)n2)c1", "survival and reproduction score": "4 (inactive)"}, {"compound": "COc1ccc(Br)cc1-c1noc(-c2ccncc2)n1", "survival and reproduction score": "4 (inactive)"}, {"compound": "Cc1ccc(C)c(-c2nc(-c3ccc(Cl)cc3)no2)c1", "survival and reproduction score": "4 (inactive)"}, {"compound": "CCc1nnc(NC(=O)CSc2nnc(-c3ccc(Cl)cc3Cl)o2)s1", "survival and reproduction score": "4 (inactive)"}, {"compound": "CCCOc1ccc(-c2ccc(-c3nc(-c4ccccn4)no3)cc2)cc1", "survival and reproduction score": "4 (inactive)"}, {"compound": "Cc1cc(OCc2nc(-c3cccnc3)no2)cc(C)c1Br", "survival and reproduction score": "4 (inactive)"}, {"compound": "CCOc1ccc(-c2nc(-c3ccccc3C)no2)cc1", "survival and reproduction score": "4 (inactive)"}, {"compound": "Clc1ccccc1OCc1nc(-c2ccc(Br)cc2)no1", "survival and reproduction score": "4 (inactive)"}, {"compound": "O=C(Nc1ccccc1-c1nc(-c2cccnc2)no1)c1cc2ccccc2o1", "survival and reproduction score": "4 (inactive)"}, {"compound": "Cc1ccccc1OCc1nc(-c2ccc(NC(=O)c3ccc(Br)o3)cc2)no1", "survival and reproduction score": "4 (inactive)"}, {"compound": "O=C(CSc1nnc(-c2ccccc2)o1)Nc1ccc2ccccc2c1", "survival and reproduction score": "4 (inactive)"}, {"compound": "COc1ccc(-c2noc(-c3ccccc3C)n2)cc1", "survival and reproduction score": "0 (active)"}, {"compound": "C#CCOc1ccc(-c2nc(-c3ccccc3)no2)cc1", "survival and reproduction score": "0 (active)"}, {"compound": "COc1ccccc1OCc1nc(-c2ccccc2)no1", "survival and reproduction score": "4 (inactive)"}, {"compound": "COc1cccc(-c2noc(-c3ccc(Cl)cc3)n2)c1", "survival and reproduction score": "3 (inactive)"}, {"compound": "CCOC(=O)c1sc(NC(=O)CSc2nnc(-c3ccc(Cl)cc3)o2)c(C#N)c1C", "survival and reproduction score": "4 (inactive)"}, {"compound": "O=C(CSc1nnc(-c2ccccc2Cl)o1)NCc1ccco1", "survival and reproduction score": "4 (inactive)"}, {"compound": "O=C(CSc1nnc(-c2cccc(Br)c2)o1)N1CCCCC1", "survival and reproduction score": "4 (inactive)"}, {"compound": "Clc1ccc(-c2noc(-c3ccc4c(c3)OCCO4)n2)cc1", "survival and reproduction score": "4 (inactive)"}, {"compound": "COc1ccc(-c2nnc(SCC(=O)c3ccccc3)o2)cc1", "survival and reproduction score": "4 (inactive)"}, {"compound": "COc1ccc(-c2nnc(SCC(=O)N(C)c3ccccc3)o2)cc1", "survival and reproduction score": "4 (inactive)"}, {"compound": "Brc1ccc(OCc2nc(-c3cccs3)no2)cc1", "survival and reproduction score": "4 (inactive)"}, {"compound": "O=C(CSc1nnc(-c2ccc(Br)cc2)o1)NC1CCCC1", "survival and reproduction score": "4 (inactive)"}, {"compound": "Clc1ccc(OCc2nc(-c3ccc4c(c3)OCO4)no2)cc1", "survival and reproduction score": "4 (inactive)"}, {"compound": "Cc1cccc(-c2nnc(SCC(=O)NCCc3ccccc3)o2)c1", "survival and reproduction score": "4 (inactive)"}, {"compound": "COc1ccc(-c2noc(COc3ccccc3C)n2)cc1", "survival and reproduction score": "4 (inactive)"}, {"compound": "Cc1c(C)n(C(=O)CSc2nnc(-c3ccccc3)o2)c2ccccc12", "survival and reproduction score": "4 (inactive)"}]}]}
